Broadly, the inhibition is the change of the read-out against control, counted positive when it falls.

Several values for one entry are separate records, joined by “and”; a condition that tells them apart may be missing. Equal values may be shown once. Activity calls are given as the source filed them.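 The calls were made as follows, unless noted: active = inhibition at or above 50% relative to wild type and mutant plate controls; inactive = inhibition below 50%.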

Assay [1] is described as follows: inhibitors of TNFa-induced NFkB p65 translocation, primary screen, imaging, HUVEC, MLSMR starter and 10KST1 sets (AID 438;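 active = inhibition above 20% together with a positive visual image hit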;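 also: compound added about 3h40 before a 20 min TNFalpha stimulation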;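 as to inhibition: signal is the nuclear over cytoplasmic p65 intensity ratio per well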). The note with it: HUVEC TNFa-induced p65 nuclear translocation; cell count: measured here: nuclei count (cytotoxicity indicator), at 2.08 µM; inhibition: at 2 µM, stronger effect = higher value, 0% TNFa-plus-vehicle, 100% no-TNFa wells.
Assay [2] in a line: reduction of polyQ htt aggregates in cells – imaging, exon1htt(103Q)mCFP cells, high-content imaging, primary screen (AID 483;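 active = visual image review flags a hit and inhibition of aggregation exceeds 20%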;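 also: compound exposure lasted 3 days before fixation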;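 as to nuclei count: percent of the per-plate median nuclei count of sample wells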). The settings on record: exon1htt(103Q)mCFP cell line, aggregate imaging, at 2 µM; inhibition of aggregation: stronger effect = higher value; nuclei count: measured here: cell count, toxicity.
Assay [3] is described as follows: endothelial E-selectin expression blockers – imaging, HUVEC, immunofluorescence, MLSMR starter and 10KST1 sets, primary screen (AID 487;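 active = visually confirmed hit in the image check and inhibition above 20%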;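 as to inhibition: signal is fraction of cell area covered by stained E-selectin grains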;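 as to nuclei count: 100% = median nuclei count of all wells on the same plate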). The settings on record: HUVEC TNFalpha-induced E-selectin immunofluorescence imaging, at 2 µM; inhibition: stronger effect = higher value; nuclei count: measured here: cell number, toxicity.
Assay [4] is described as follows: Primary imaging screen for DUSP6 inhibitors that restore phospho-Erk in transfected HeLa cells, chemical complementation (AID 609;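 active = compounds giving at least 50% inhibition in the cell-based MKP-3 phosphatase rescue imaging test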;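 as to inhibition: phospho-Erk level distribution per well compared with pooled transfected vehicle control wells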). The note with it: HeLa MKP-3 transfected, phospho-Erk imaging KS statistic, at 10 µM, cells stimulated with TPA for 15 min.
The target of assay [5] is Dual specificity protein phosphatase 6 (Homo sapiens) (UniProt Q16828). The description is as above. The note with it: HeLa MKP-3 transfected, phospho-Erk imaging KS statistic; at 10 µM; stronger effect = higher value; cells stimulated with TPA for 15 min.
The target in assay [6] is Voltage-gated potassium channel subunit beta-2 (Rattus norvegicus) (UniProt P62483). As to the kind of experiment: inhibitors of rat Kvbeta2 reductase activity – biochemical, NADPH fluorescence, primary screen (AID 622;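 active = fluorescence slope higher than the sample average by over 3 SD, cut at about -0.22 in these data, passing the limit was not always enough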;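 also: slope of raw intensity against log time taken from 70 to 1610 s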). The note with it: recombinant KvBeta, 4-cyanobenzaldehyde reduction, at 10 µM, stronger effect = higher value.
Assay [7] shares this target. As to the kind of experiment: enhancers of rat Kvbeta2 NADPH turnover – biochemical, NADPH fluorescence, primary screen (AID 623;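 active = NADPH fluorescence slope more negative than the mean of all samples by about 3 SD, 99.7% confidence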;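 also: fluorescence intensity change per second fitted from 20 to 320 s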). The settings on record: Recombinant KvBeta, NADPH fluorescence decrease slope, 10 min; at 10 µM; stronger effect = lower value.
The target of assay [8] is Alpha-2C adrenergic receptor (Homo sapiens) (UniProt P18825). As to the kind of experiment: compounds altering alpha2C-coupled GIRK flux – cell-based, HEK293 alpha2C/GIRK1/2, thallium flux, primary screen (AID 624;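 active = fluorescence slope after compound addition differing from the mean of all screened samples at 99.7% confidence, in either direction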;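 also: slope of fluorescence ratio to pre-addition baseline per second over 15 to 24 s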). The note with it: thallium flux BTC fluorescence, at 10 µM, actives lie on both sides.
Assay [9] is described as follows: inhibitors of larval lipid processing in zebrafish, primary screen, whole organism, PED6 fluorescence, gall bladder and intestine (AID 686;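 active = a full or partial loss of lipid-probe fluorescence in the fish gall bladder, intestine or both, judged by eye; inactive = no fluorescence loss, or compound toxic to the fish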;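 also: larvae 5 to 7 days old with five fish per well; signal comes from phospholipase A2 cleavage of quenched PED6 carried via bile; overnight exposure to compound and PED6 before scoring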). The settings on record: Zebrafish larvae PED6 lipid processing, fluorescence scoring; screened at 20 µM (by protocol).
Assay [10] is described as follows: loss of swimming-algae plug formation – whole organism, Chlamydomonas reinhardtii, WT vs cilia-less mutant, absorbance, 96-well, primary screen (AID 463189).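 Also: 0% = wild type cc124 cells in DMSO and 100% = ciliumless bld1 mutant cells.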 The note with it: Chlamydomonas reinhardtii gravitaxis, OD600 absorbance, 2 days; at 10 µM; stronger effect = higher value.
Assay [11] in a line: blockers of RIG-like receptor reporter activation – cell-based, Sendai virus stimulus, luciferase, 10K MLSCN set, TLR/RLR signaling modifier project, primary screen (AID 602276;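 active = inhibition at or above 50% at 10 µM; inactive = inhibition below 50%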;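 also: firefly luciferase from ISG56 promoter only with Renilla not read in this screen; 0% = Sendai virus plus DMSO and 100% = medium plus DMSO without virus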). The settings on record: HEK293 RL24 IRF3 luciferase reporter, at 10 µM, stronger effect = higher value. (In general: Reporter assays use an easily measured gene product as a stand-in for the process of interest.)

Assay [12] is described as follows: TLR3 IRF3 reporter activation blockers – cell-based, poly I:C stimulus, luciferase, 10K MLSCN set, primary screen (AID 602277;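 active = inhibition of the reporter signal at or above 50%; inactive = inhibition below 50%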). The settings on record: HEK293-TLR3 RL24 IRF3 luciferase reporter, at 10 µM, stronger effect = higher value.
Where [13] appears, read: measured here: cell density z-score.
[14] abbreviates: measured here: nuclear c-Myc green intensity z-score.
Where [15] appears, read: measured here: nuclear pErk red intensity z-score, stronger effect = higher value.

Voltage-gated potassium channel subunit beta-2 (Rattus norvegicus), sequence (P62483 whole entry, looked up): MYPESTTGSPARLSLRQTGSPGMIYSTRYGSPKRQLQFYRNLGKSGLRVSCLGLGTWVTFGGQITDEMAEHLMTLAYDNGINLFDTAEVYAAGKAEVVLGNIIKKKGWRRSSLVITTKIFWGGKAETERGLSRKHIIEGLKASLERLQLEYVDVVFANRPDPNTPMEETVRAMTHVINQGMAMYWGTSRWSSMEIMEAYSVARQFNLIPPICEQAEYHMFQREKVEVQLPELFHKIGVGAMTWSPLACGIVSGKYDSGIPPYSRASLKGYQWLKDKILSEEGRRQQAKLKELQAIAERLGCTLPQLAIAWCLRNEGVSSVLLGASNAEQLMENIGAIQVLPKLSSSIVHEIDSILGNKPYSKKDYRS
Dual specificity protein phosphatase 6 (Homo sapiens), sequence (Q16828 whole entry, looked up): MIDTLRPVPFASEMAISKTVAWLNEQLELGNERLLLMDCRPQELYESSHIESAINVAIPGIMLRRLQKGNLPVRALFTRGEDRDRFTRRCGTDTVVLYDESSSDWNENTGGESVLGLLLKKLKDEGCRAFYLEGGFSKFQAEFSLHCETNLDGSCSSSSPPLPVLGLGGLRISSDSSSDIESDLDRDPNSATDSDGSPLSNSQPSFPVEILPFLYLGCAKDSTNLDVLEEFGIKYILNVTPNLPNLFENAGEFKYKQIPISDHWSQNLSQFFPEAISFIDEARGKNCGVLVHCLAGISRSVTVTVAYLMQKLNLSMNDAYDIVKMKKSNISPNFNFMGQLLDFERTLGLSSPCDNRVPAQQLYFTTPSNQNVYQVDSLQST
Alpha-2C adrenergic receptor (Homo sapiens), sequence (P18825 whole entry, looked up): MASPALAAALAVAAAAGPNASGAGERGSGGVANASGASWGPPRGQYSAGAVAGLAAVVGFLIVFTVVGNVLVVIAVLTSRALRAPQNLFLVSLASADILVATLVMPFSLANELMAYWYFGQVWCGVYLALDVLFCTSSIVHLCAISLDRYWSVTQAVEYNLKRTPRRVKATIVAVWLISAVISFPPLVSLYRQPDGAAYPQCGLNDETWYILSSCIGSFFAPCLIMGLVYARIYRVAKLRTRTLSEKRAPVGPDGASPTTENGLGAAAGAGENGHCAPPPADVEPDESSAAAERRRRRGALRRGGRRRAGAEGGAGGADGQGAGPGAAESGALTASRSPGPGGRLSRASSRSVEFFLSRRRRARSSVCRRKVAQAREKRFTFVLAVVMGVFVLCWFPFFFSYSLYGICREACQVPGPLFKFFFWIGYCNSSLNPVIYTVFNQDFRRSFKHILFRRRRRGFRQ

As for `Cc1cccc(N2C(=O)CC(N3CCN(Cc4ccc(Cl)cc4)CC3)C2=O)c1` (stereo not drawn), the cell count in assay [1] turned out to be 544. Moreover, the inhibition in [1] was -6.1% (inactive); in [3], -107% (inactive); in assay [5], 3.56% (inactive); in [10], -12.9% (inactive); in assay [11], 16.4% (inactive); in [12], 18% (inactive). Also, the inhibition of aggregation in [2] was 17.3% (inactive). The figures for the nuclei count in assay [2] and in assay [3] were 110% and 132%, respectively. Moreover, the z-score was 1.1 in assay [4] (setting [13]), -1.84 in assay [4] (setting [14]) and -0.334 in assay [4] (setting [15]). In addition, the fluorescence slope in assay [6] was -0.551 (inactive). For the same compound, in [7], the NADPH fluorescence slope is -3.6e-05 (inactive). The slope in assay [8] was 0.00524 (inactive). For the same compound, the compound was called inactive in [9].

In the case of `CCOC(=O)CSC1=C(C#N)C(c2ccc3c(c2)OCO3)CC(=O)N1` (stereo not drawn), the cell count in [1] amounted to 562. For the same compound, the inhibition is -1.1% (inactive) in assay [1]; -43.4% (inactive) in [3]; 3.66% (inactive) in assay [5]; 14.3% (inactive) in assay [10]; 36.8% (inactive) in assay [11]; 34.7% (inactive) in assay [12]. The inhibition of aggregation in assay [2] is -16.1% (inactive). The results for the nuclei count in [2] and in [3] were 82.2% and 80.7%, respectively. Besides, the z-score in [4] (setting [13]) is -0.992; in assay [4] (setting [14]), 0.745; in [4] (setting [15]) it was 0.964. The fluorescence slope in assay [6] was -0.471 (inactive). Besides, in [7], the NADPH fluorescence slope is -0.000313 (inactive). In addition, in assay [8], the slope is 0.00534 (inactive). Moreover, the result in [9] was inactive.

As for `CCN(CC)CCNC(=O)c1cc(S(C)(=O)=O)ccc1OC`, in assay [1], the cell count came out at 676. The inhibition in assay [1] is -4.3% (inactive); in assay [3], -40% (inactive); in assay [5], 1.48% (inactive); in assay [10], 3.78% (inactive) and -4.27% (inactive); in [11], 21.3% (inactive); in [12], 35.4% (inactive). Moreover, in assay [2], the inhibition of aggregation was 0.8% (inactive). Further, the nuclei count in assay [2] stood at 118%; in [3], 137%. Further, the figures for the z-score in assay [4] (setting [13]), in [4] (setting [14]) and in assay [4] (setting [15]) were -1.16, -0.48 and 0.595, respectively. Also, in [6], the fluorescence slope was -0.508 (inactive). Also, the NADPH fluorescence slope in assay [7] is -3.1e-05 (inactive). Besides, the slope in assay [8] is 0.00485 (inactive). Further, the call in [9] was inactive.

Regarding `O=C(O)c1ccccc1Nc1cccc(C(F)(F)F)c1`, the cell count in assay [1] stood at 626. In addition, the inhibition was 3.3% (inactive) in assay [1]; -44.4% (inactive) in assay [3]; 23.4% (inactive) in assay [5]; -7.16% (inactive) in assay [10]; 5.42% (inactive) in assay [11]; 28.4% (inactive) in assay [12]. The inhibition of aggregation in [2] is -7.4% (inactive). For the same compound, the nuclei count in assay [2] came out at 99.3%; in [3], 131%. Besides, the figures for the z-score in assay [4] (setting [13]), in assay [4] (setting [14]) and in assay [4] (setting [15]) were 0.0659, 0.639 and -1.06, respectively. Besides, the fluorescence slope in assay [6] was -0.455 (inactive). The NADPH fluorescence slope in assay [7] is -3.9e-05 (inactive). Moreover, the slope in [8] is 0.00472 (inactive). In addition, in assay [9], the call was inactive.

As for `CC(C)Cc1nc(N2CCN(C(=O)c3ccco3)CC2)c(C#N)c2c1CCC2`, in assay [1], the cell count is 615. Moreover, the inhibition in assay [1] is 2% (inactive); in [3], -37.8% (inactive); in assay [5], -1.75% (inactive); in assay [10] it was -2% (inactive); in assay [11], 10.7% (inactive); in [12], 12.6% (inactive). In addition, the inhibition of aggregation in assay [2] was -13.4% (inactive). Moreover, the figures for the nuclei count in [2] and in assay [3] were 106% and 116%, respectively. In addition, the z-score in [4] (setting [13]) is 0.33; in [4] (setting [14]), 2.04; in [4] (setting [15]), -0.551. The fluorescence slope in assay [6] is -0.498 (inactive). Besides, the NADPH fluorescence slope in assay [7] is -7e-05 (inactive). In assay [8], the slope is 0.00426 (inactive). Besides, the outcome in assay [9] was inactive.

For `Cc1nc(-c2coc3cc(OCC(=O)O)ccc3c2=O)cs1`, the cell count in assay [1] amounted to 642. The inhibition is -9% (inactive) in [1]; -136% (inactive) in assay [3]; 11.9% (inactive) in assay [5]; 29.5% (inactive) in [10]; 20.3% (inactive) in assay [11]; 15.4% (inactive) in assay [12]. Further, the inhibition of aggregation in assay [2] was 16.4% (inactive). The nuclei count in [2] was determined as 100%; in assay [3] it was 114%. Also, the z-score is -0.205 in assay [4] (setting [13]), 0.979 in assay [4] (setting [14]) and 0.055 in [4] (setting [15]). In [6], the fluorescence slope is -0.552 (inactive). Further, the NADPH fluorescence slope in [7] was -4.6e-05 (inactive). For the same compound, the slope in assay [8] is 0.00509 (inactive). The result in [9] was inactive.

As to `Brc1c(NC2=NCCN2)ccc2nccnc12`, in assay [1], the cell count was 621. Moreover, the inhibition in assay [1] is -4.8% (inactive); in [3], -58.7% (inactive); in assay [5] it was 34.5% (inactive); in assay [10], 5.25% (inactive) and -5.37% (inactive); in assay [11], 14% (inactive); in [12], 28.8% (inactive). The inhibition of aggregation in [2] was -11.3% (inactive). The nuclei count came to 104% in assay [2] and 120% in assay [3]. Also, the z-score in assay [4] (setting [13]) is -0.535; in assay [4] (setting [14]) it was 0.61; in assay [4] (setting [15]) it was 1.33. In addition, the fluorescence slope in assay [6] was -0.534 (inactive). For the same compound, the NADPH fluorescence slope in [7] is 1.1e-06 (inactive). Besides, the slope in assay [8] is 0.0151 (active). In addition, the outcome in [9] was inactive.

Turning to `CCCOc1cccc(-c2nnc(N)s2)c1`, in assay [1], the cell count stood at 605. Further, the inhibition is -3.6% (inactive) in assay [1]; -83.5% (inactive) in [3]; -11.5% (inactive) in assay [5]; -3.59% (inactive) in assay [10]; -30.1% (inactive) in [11]; -65.7% (inactive) in assay [12]. Further, the inhibition of aggregation in assay [2] is -31.3% (inactive). Also, the nuclei count was determined as 108% in assay [2] and 111% in assay [3]. The z-score in assay [4] (setting [13]) was 0.352; in assay [4] (setting [14]), -0.262; in [4] (setting [15]), -0.207. The fluorescence slope in [6] was -0.443 (inactive). Further, the NADPH fluorescence slope in [7] is -5.5e-05 (inactive). Further, in assay [8], the slope was 0.00934 (inactive). Also, the compound was classed as inactive in [9].

Consider `COC(=O)c1cc(Br)c(=O)n(Cc2cccnc2)c1`, for which, in assay [1], the cell count amounted to 578. Moreover, the inhibition in assay [1] is 3% (inactive); in assay [3] it was -15.9% (inactive); in assay [5], -3.5% (inactive); in assay [10], -26.1% (inactive); in assay [11] it was 9.75% (inactive); in assay [12], 17.7% (inactive). Also, the inhibition of aggregation in assay [2] was -10.7% (inactive). Further, the nuclei count came to 108% in [2] and 109% in assay [3]. Besides, the z-score was -0.222 in assay [4] (setting [13]), 1.1 in assay [4] (setting [14]) and -1.83 in assay [4] (setting [15]). Moreover, the fluorescence slope in assay [6] was -0.545 (inactive). Further, the NADPH fluorescence slope in assay [7] is -2.2e-05 (inactive). Further, the slope in [8] is 0.00588 (inactive). In addition, the result in assay [9] was inactive.

For the origin of these results see PubChem BioAssay.
